Assay outcomes deposited in PubChem by National Center for Advancing Translational Sciences (NCATS).
Sampled rows, rich in hits. Any-hit rate of the full collection: about 1.1%.
Epigenetic mod = derepresses silenced GFP locus in mouse C127i cells | 68,000 tested, 0.09% active | Potency, µM (titrated, usually from 46.1 µM), inactives show top-dose GFP derepression (activation) | mouse C127i GFP locus derepression, cytometry, 30 h | AID 597; note: % of control where 0% means no effect
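Derepression screen: silenced CMV-GFP reporter in murine C127i cells, 30 h compound incubation at 37 C, washed cells imaged by laser-scanning cytometer to enumerate GFP-expressing objects of 20 to 120 um.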
Hsp90 Hop PPI = changes Hsp90-Hop TPR2A binding signal, up or down; AlphaScreen TPR2A-His6 binding biotin-Hsp90 C-terminal peptide; Potency, µM (highest dose often 57 µM), without a hit: at the top dose activity change, negative = inhibition; 71,000 tested, 0.44% active; active = well fitted curve in either direction with a large enough effect; inconclusive = small, poorly fitted or top-dose-only effect, or another doubt; note: potency is the fitted concentration of half-maximal effect; % is set by controls: 0 for no effect and ±100 for the full control effect
USP2a inh = inhibitors of human ubiquitin-specific protease USP2a | AID 927 | Potency, µM (highest dose often 38.3 µM), inactives show at the highest dose activity change, negative = inhibition, most hits filed as inhibitors | O75604 | USP2a enzymatic assay, qHTS inhibition | 60,000 tested, 0.1% active; note: potency is the fitted concentration of half-maximal effect; nearly all actives have a fitted effect of over 60% in size
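Coupled readout: USP2-cleaved Ub-PLA2 (20nM final) turns over NBD C6-HPC (20uM final), Ex 460nm/Em 535nm after 2.5 h, time-zero read flagging artifacts. Enzyme (20nM final, pH 8.0 Tris) given 30 min RT with compound first; NEM defines full inhibition.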
GBA mod = modulators of human glucocerebrosidase; purified enzyme, resorufin glucoside fluorescence (screen aimed at inhibitors), 20 min; 48,000 tested, 1.1% active; P04062; Potency, µM; in the data active = potency below about 15 µM; inconclusive = mostly about 16 µM to 33 µM;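 note: potency is the fitted concentration of half-maximal effect; the screen sought inhibitors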
Target sequence (P04062 whole entry, looked up): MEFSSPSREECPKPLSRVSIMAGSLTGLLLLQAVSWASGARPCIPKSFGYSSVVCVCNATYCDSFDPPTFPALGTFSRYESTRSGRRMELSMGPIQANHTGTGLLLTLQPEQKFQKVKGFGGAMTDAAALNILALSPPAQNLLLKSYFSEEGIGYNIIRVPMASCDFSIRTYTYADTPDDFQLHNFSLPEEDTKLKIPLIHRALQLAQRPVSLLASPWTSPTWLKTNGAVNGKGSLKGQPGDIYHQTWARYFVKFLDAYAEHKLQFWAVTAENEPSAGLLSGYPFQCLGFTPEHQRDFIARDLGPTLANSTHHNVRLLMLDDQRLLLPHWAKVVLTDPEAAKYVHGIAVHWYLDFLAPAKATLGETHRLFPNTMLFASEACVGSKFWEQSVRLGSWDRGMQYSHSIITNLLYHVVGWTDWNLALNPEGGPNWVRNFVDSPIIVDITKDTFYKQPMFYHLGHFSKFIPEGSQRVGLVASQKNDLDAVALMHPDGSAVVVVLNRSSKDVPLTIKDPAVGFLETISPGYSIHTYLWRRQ
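Wild-type enzyme at 0.2 nM final in 50mM citric acid/KH2PO4, 10mM sodium taurocholate, 0.01% tween-20, pH 5.9, with resorufin beta-D-glucopyranoside at 30 uM final. Compounds titrated, 20 min at RT, red fluorescence read; AC50 from titration.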
Ub-GFP proteasome = ubiquitin-GFP accumulation via proteasome inhibition; Ubiquitin-GFP reporter cells, proteasome inhibition, GFP fluorescence; response scale: untreated = 0%, 10 µM MG-132 = 100%; Potency, µM (titrated, usually from 45.9 µM), without a hit: at the highest dose activation (GFP accumulation), hits mostly activators; 67,000 tested, under 10 active; active = well fitted activation curve with a large enough effect, not every such curve was filed as active; inconclusive = small, poorly fitted or top-dose-only effect, or another doubt; inactive = no such curve, though single readings can be large or run the other way; note: potency is the fitted concentration of half-maximal effect
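Reporter cells (U2OS, ubiquitin-G76V-GFP fusion) are plated overnight, then treated 4 hr at 37 °C with compound titrations from 46 uM down to 2.9 nM. Activity is scaled against untreated cells and 10 uM MG-132.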
HBB splice mod = hemoglobin beta splicing modulation | AID 925 | 65,000 tested, 0.06% active | HBB splicing reporter cell assay, activation; EGFP reporter with mutant IVS2-654 intron; response scale: normalised to 500 nM splice-correcting PNA | Potency, µM (top dose mostly 46.1 µM), for the others: top-dose activation, most hits filed as activators; note: potency is the fitted concentration of half-maximal effect; 0% is about no effect
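Compounds were applied for 2 days to HeLa EGFP-654 cells, 500/well in Optimem with 2% FCS. The reporter's EGFP is disrupted by mis-splicing of beta-globin intron IVS2-654. Readout: summed well GFP fluorescence from 488 nm laser scanning; reference was 500 nM antisense […] 654 PNA.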
* marks the source's active call; other numbers are inactive results; i = inactive; ? = inconclusive; · = not tested or not shown; [ ] = dose if it differs, or a comment. Unless noted, calls come from the whole dose curve; as a rule, active = well fitted curve in the direction sought with a large enough effect; inconclusive = small, poorly fitted or top-dose-only effect, or another doubt; inactive = no such curve, though single readings can be large; an effect the other way counts as inactive or inconclusive.

SMILES	Epigenetic mod	Hsp90 Hop PPI	USP2a inh	GBA mod	Ub-GFP proteasome	HBB splice mod
CC(Oc1ccccc1)C(=O)Nc1ccc(C(N)=O)cc1 (stereo not drawn)	-3%	-4%	6%	>77	-1%	-1%
Cc1nnc(N2CCN(Cc3ccccc3)CC2)[nH]c1=O	4%	-6%	-3%	>77	6%	-2%
CCCCCCC/C=C\CCCCCCCCC(=O)O	1%	1%	13µM*	·	-2%	0%
Cc1ccc(C)c(S(=O)(=O)Nc2ccccc2C(=O)Nc2cc(C)on2)c1	-2%	-1%	13%	4.8*	-2%	-1%
CCOC(=O)c1ccc(Nc2cc(C)nc(N3CCOCC3)n2)cc1	4%	-5%	3%	8.5*	·	6%[0.369 µM]
Cc1cccc(-c2noc(CCc3ccccc3)n2)c1	-4%	32µM*	·	·	0%	1%
COc1cccc(Nc2ncc3nc(-c4cccs4)c(=O)n(Cc4cccs4)c3n2)c1	0%[9.22 µM]	-4%	182%	·	2%	13µM*
C/C=C/C1Oc2ccc(OC)cc2N2C(=O)C(C)C(OCOC)C12 (stereo not drawn)	·	·	·	·	·	0%[9.22 µM]
CN1CCN(Cc2ccc(OCc3ccccc3)cc2)CC1	-2%	-4%	-1%	·	8%	0%[9.22 µM]
CN1CCN(S(=O)(=O)c2ccc(N(C)Cc3cccs3)nc2)CC1	1%	-5%	2%	4.5*	-2%	-2%
CCc1nnc(NC(=O)CSc2nnc(-c3ccccc3O)n2-c2ccc(C)cc2)s1	-1%	-3%	21%	14*	3%	·
c1ccc(-c2oc3ncnc(NCCN4CCOCC4)c3c2-c2ccccc2)cc1	-3%	-13%	46%	13*	11%	1%
COc1ccc(-c2c(=O)n(OCc3ccccn3)c3ccccc3[n+]2[O-])cc1OC	-3%	-30%	4%	>77	-2%	-1%
Cc1cccc(NS(=O)(=O)c2ccc(C)c(C(=O)OCC(=O)Nc3cc(C)on3)c2)c1	0%	-2%	30%	11*	-4%	0%[57.5 µM]
CCc1ccc(CNc2ccc(O)cc2)cc1	6%	-29%	38%	11*	5%	0%
COc1cc(-c2cc(C(=O)N3CCN(c4ccccn4)CC3)c3ccccc3n2)cc(OC)c1OC	1%	-4%	23%	15*	19%	-1%
CC(C)(C)C(=O)Nc1ccc(-c2cn3ccsc3n2)cc1	-4%	-3%	2%	i	4%	0%[57.5 µM]
CN1CCN(S(=O)(=O)c2ccc(N3CCN(S(=O)(=O)/C=C/c4ccccc4)CC3)nc2)CC1	?	1%	34%	13*	2%	0%[57.5 µM]
CCOc1ccc2nc(N3CCOCC3)nc(C)c2c1	-2%	?	14%	·	0%	-1%
Cc1cc(NC(=O)c2ccccc2NS(=O)(=O)c2c(C)c(C)cc(C)c2C)no1	-4%	-1%	12%	>77	4%	0%
OC(Cc1ccccc1)(Cc1ccccc1)c1ccccc1	0%[9.22 µM]	7%[11 µM]	·	·	-1%[9.17 µM]	3%[9.22 µM]
N=c1c2c(-c3ccccc3)c(-c3ccccc3)oc2ncn1CCN1CCOCC1	0%	?	50%	>77	-1%	8%[0.369 µM]
Cc1ccc(S(=O)(=O)CCc2nnc(NC(=O)c3cnccn3)s2)cc1	2%	-6%	4%	>77	4%	-2%
c1coc(CNc2nc(N3CCCCC3)nc3ccccc23)c1	0%	-4%	·	9.6*	-2%	0%[57.5 µM]
CCCN(CCc1ccccc1)[C@H]1CCc2c(O)cccc2C1	-2%	?	3%	·	5%	-2%
SMILES	Epigenetic mod	Hsp90 Hop PPI	USP2a inh	GBA mod	Ub-GFP proteasome	HBB splice mod
O=C(O)c1cccnc1SCC(=O)N1CCCCCC1	5%	-3%	-8%	>77	3%	-3%[57.5 µM]
CNC[C@H](O)c1ccc(OC(=O)C(C)(C)C)c(OC(=O)C(C)(C)C)c1	-1%[20.6 µM]	0%[26 µM]	7%[17.1 µM]	·	-6%[20.5 µM]	-2%[20.6 µM]
CN1CCC[C@@H]1c1cccnc1.O=C(O)c1ccccc1O.O=C([OH2+])c1ccccc1O.O=C([OH2+])c1ccccc1O.[Mn]	4%[9.22 µM]	0%[11 µM]	·	·	2%[9.17 µM]	2%[9.22 µM]
Cc1c(=O)n(OCc2ccccc2F)c2ccccc2[n+]1[O-]	13µM*	-9%	4%	>77	2%	20µM*
CCOC(=O)c1ccc(NC(=O)c2ccc3c(c2)OCO3)cc1	-3%	-1%	7%	>77	-16%	-2%
COC(=O)C1=C(N)Oc2cc(C)oc(=O)c2C1c1ccncc1 (stereo not drawn)	1%[20.6 µM]	·	·	·	·	·
Cc1cc(N2CCC(C(=O)Nc3ccc(F)cc3)CC2)nc(-c2ccccc2)n1	-1%	5%	22%	?	-1%	-3%
CCOC(=O)N1CCN(c2cc(NCCC(=O)O)c3c4c(onc24)-c2ccccc2C3=O)CC1	2%	?	15%	>77	13%	1%
